Laboratory results: PubChem BioAssay AID1159580 (chemical genetic matrix, 2015)
“And” between values parts separate entries of the source, which are not always exact repeats. Equal values may be shown once. In all, about 5,500 compounds went through this assay and about 2,000 (36%) were called active. Not shown: some 18% with an inconclusive outcome. Cut-off read from the data, not from the text of the source: active = normalized growth mostly below about 0.91 (no sharp cut-off); inconclusive = no clear call, values can overlap the other calls; inactive = mostly above about 0.92. This is one part of the list.

Assay: chemical genetic growth profiling, strain panel (AID 1159580);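 note: tested at 20 µM; growth read once vehicle control cultures reached saturation at 30 °C; 1 = growth at the plate median or of vehicle wells; lower values mean less growth of the strain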
Conditions: S. cerevisiae deletion strains, growth OD

Measured: normalized growth

CC(C)(C)NCC(O)c1ccccc1Cl (stereo unspecified)
inactive: locus YAL013W, strain DEP1, stronger effect = lower value 0.993 | locus YAL021C, strain ccr4, stronger effect = lower value 1.01 | locus YAL026C, strain drs2, stronger effect = lower value 1.01 | locus YAL030W, strain snc1, stronger effect = lower value 0.979 | locus YAL040C, strain CLN3, stronger effect = lower value 0.966 | locus YBL061C, strain skt5, stronger effect = lower value 0.991 | locus YBR009C, strain hhf1, stronger effect = lower value 0.972 | locus YBR021W, strain FUR4, stronger effect = lower value 0.98 | locus YBR023C, strain chs3, stronger effect = lower value 0.993 | locus YBR171W, strain sec66, stronger effect = lower value 0.989 | locus YBR229C, strain ROT2, stronger effect = lower value 0.95 | locus YBR231C, strain swc5, stronger effect = lower value 0.989 | locus YBR279W, strain paf1, stronger effect = lower value 1 | locus YCL011C, strain gbp2, stronger effect = lower value 0.995 | locus YCL016C, strain dcc1, stronger effect = lower value 0.988 | locus YCL029C, strain bik1, stronger effect = lower value 0.978 | locus YCL061C, strain MRC1 (second series), stronger effect = lower value 1.01 | locus YCL061C, strain MRC1, stronger effect = lower value 0.992 | locus YCL069W, strain vba3, stronger effect = lower value 0.991 | locus YCR088W, strain abp1, stronger effect = lower value 0.99 | locus YDL005C, strain med2, stronger effect = lower value 1.01 | locus YDL035C, strain GPR1, stronger effect = lower value 0.947 | locus YDL040C, strain nat1, stronger effect = lower value 0.979 | locus YDL074C, strain BRE1, stronger effect = lower value 1.01 | locus YDL101C, strain DUN1, stronger effect = lower value 0.987 | locus YDL134C, strain PPH21, stronger effect = lower value 0.98 | locus YDL185W, strain tfp1, stronger effect = lower value 0.991 | locus YDL192W, strain arf1, stronger effect = lower value 0.973 | locus YDR001C, strain nth1, stronger effect = lower value 0.978 | locus YDR069C, strain doa4, stronger effect = lower value 0.988 | locus YDR101C, strain arx1, stronger effect = lower value 0.992 | locus YDR137W, strain rgp1, stronger effect = lower value 1.01 | locus YDR150W, strain NUM1, stronger effect = lower value 0.976 and 1.01 | locus YDR159W, strain sac3, stronger effect = lower value 0.939 | locus YDR162C, strain NBP2, stronger effect = lower value 0.979 | locus YDR195W, strain ref2 0.959 | locus YDR297W, strain sur2, stronger effect = lower value 1.01 | locus YDR318W, strain mcm21, stronger effect = lower value 1 | locus YDR334W, strain swr1, stronger effect = lower value 0.996 | locus YDR335W, strain msn5, stronger effect = lower value 0.991 | locus YDR363W, strain ESC2, stronger effect = lower value 0.999 | locus YDR388W, stronger effect = lower value 0.991 | locus YDR392W, strain spt3, stronger effect = lower value 0.831 | locus YDR502C, strain sam2, stronger effect = lower value 0.965 | locus YEL003W, strain gim4, stronger effect = lower value 0.996 | locus YEL037C, strain rad23, stronger effect = lower value 0.994 | locus YEL061C, strain CIN8 (second series), stronger effect = lower value 0.987 | locus YEL061C, strain CIN8, stronger effect = lower value 0.985 | locus YER002W, strain NOP16, stronger effect = lower value 0.988 | locus YER015W, strain faa2, stronger effect = lower value 0.995 | locus YER016W, strain bim1, stronger effect = lower value 0.989 | locus YER110C, stronger effect = lower value 0.966 | locus YER111C, strain swi4, stronger effect = lower value 0.992 | locus YER155C, strain BEM2 (second series), stronger effect = lower value 0.958 | locus YER155C, strain BEM2, stronger effect = lower value 1 | locus YER167W, strain BCK2, stronger effect = lower value 0.957 | locus YFR010W, strain ubp6, stronger effect = lower value 1 | locus YGL078C, strain dbp3, stronger effect = lower value 0.982 | locus YGL086W, strain mad1, stronger effect = lower value 0.978 | locus YGL167C, strain pmr1, stronger effect = lower value 0.989 | locus YGL173C, strain kem1, stronger effect = lower value 1.01 | locus YGL227W, strain vid30, stronger effect = lower value 0.988 | locus YGL240W, strain doc1, stronger effect = lower value 0.981 | locus YGL248W, strain PDE1, stronger effect = lower value 0.984 | locus YGL253W, strain hxk2, stronger effect = lower value 0.994 | locus YGR078C, strain PAC10, stronger effect = lower value 1.01 and 1.02 | locus YGR135W, strain pre9, stronger effect = lower value 0.979 | locus YGR229C, strain SMI1, stronger effect = lower value 1.01 and 1.03 | locus YGR252W, strain gcn5, stronger effect = lower value 0.898 | locus YHR013C, strain ard1, stronger effect = lower value 0.952 | locus YHR027C, strain rpn1, stronger effect = lower value 0.996 | locus YHR030C, strain SLT2, stronger effect = lower value 0.992 and 0.981 | locus YHR079C, strain IRE1 (second series), stronger effect = lower value 1 | locus YHR079C, strain IRE1, stronger effect = lower value 0.977 | locus YHR094C, strain hxt1, stronger effect = lower value 0.991 | locus YHR129C, strain ARP1, stronger effect = lower value 0.997 | locus YHR142W, strain chs7, stronger effect = lower value 1.02 | locus YHR200W, strain rpn10, stronger effect = lower value 1.01 | locus YIL066C, strain RNR3, stronger effect = lower value 0.978 | locus YIL073C, strain SPO22, stronger effect = lower value 0.972 | locus YIL125W, strain kgd1, stronger effect = lower value 0.989 | locus YIR030C, strain dcg1, stronger effect = lower value 0.983 | locus YJL092W, strain hpr5, stronger effect = lower value 0.997 | locus YJL095W, strain BCK1 (second series), stronger effect = lower value 0.996 | locus YJL095W, strain BCK1, stronger effect = lower value 1.02 and 0.99 | locus YJL115W, strain asf1, stronger effect = lower value 0.987 | locus YJL129C, strain trk1, stronger effect = lower value 1 | locus YJL134W, strain LCB3, stronger effect = lower value 0.981 | locus YJL154C, strain vps35, stronger effect = lower value 0.989 | locus YJL164C, strain tpk1, stronger effect = lower value 1.01 | locus YJL166W, strain qcr8, stronger effect = lower value 0.987 | locus YJL168C, strain set2, stronger effect = lower value 0.995 | locus YJL187C, strain SWE1 (second series), stronger effect = lower value 0.994 | locus YJL187C, strain SWE1, stronger effect = lower value 0.997 | locus YJR043C, strain POL32, stronger effect = lower value 1.03 | locus YJR066W, strain TOR1, stronger effect = lower value 0.921
